The test system of assay [1] is Wnt5a (protein binding on small-molecule microarray). Briefly: Wnt5a binders on small-molecule microarray, primary screen, biophysical, 635/667 nm fluorescence (AID 1142).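 Further: fluorescence read at 667 nm with signal to noise per printed feature.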 As to conditions: 635 nm fluorescence, higher = more signal.
The nature of assay [2]: cell viability in Huh7 cells, primary screen, cytotoxicity control for HCV replication inhibitor project, CellTiter-Glo luminescence, basal, 48 h (AID 1143).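 Further: Huh7 hepatoma cells carrying a hepatitis C replication reporter with no stimulus; test concentration not given here.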 The following applies: Huh7 HCV replicon, higher = more signal, called active from +8 up or from −8 down.
Assay [3] can be described thus: P. aeruginosa biofilm formation inhibitors, primary screen, PAO1 strain, BacTiter-Glo luminescence, LB-PBS (AID 1144). As to conditions: 12 h, higher = more signal.
Assay [4] can be described thus: CREB reporter modulators without forskolin, primary screen, cell-based, PC12, CRE-LacZ reporter, unstimulated (AID 1145). The following applies: no forskolin, luminescence, 4.5 h, higher = more signal, called active from +8 up or from −8 down.
Assay [5] is described as follows: CREB reporter modulators under forskolin, primary screen, cell-based, PC12, CRE-LacZ reporter, forskolin-stimulated (AID 1146).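 Further: PC12 cells with 6xCRE LacZ reporter stimulated by forskolin 10 µM; beta-galactosidase reporter signal reflecting CREB driven transcription.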 The following applies: luminescence, 4.5 h, higher = more signal, called active from +8 up or from −8 down.
In assay [6] the target is Streptavidin (Streptomyces avidinii) (UniProt P22629). The experiment in a line: streptavidin binders on small-molecule microarray, primary screen, artefact control for SMM compound annotation, biophysical, 635/667 nm fluorescence (AID 1147).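 Further: signal reflects streptavidin binding to arrayed compounds as a control protein.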 The following applies: streptavidin binding, higher = more signal.
The nature of assay [7]: small-molecule binders of probe aInhba, primary screen, biochemical, small-molecule microarray, 635/667 nm fluorescence (AID 1148).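 Further: score merges 667nm spot fluorescence with signal-to-noise for antibody binding to printed compounds.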 As to conditions: higher = more signal.
The target of assay [8] is Torsin-1A (Homo sapiens) (UniProt O14656). The experiment in a line: torsin A binders from cell lysate, primary screen, small-molecule microarray, wild-type, 635/667 nm (AID 1149). As to conditions: COS7 hTOR1A-WT lysate, 635 nm fluorescence, higher = more signal.
For assay [9] the target is unchanged. The experiment in a line: small-molecule binders of mutant TOR1A in lysate, primary screen, cell lysate, small-molecule microarray, COS7 lysate, 635/667 nm fluorescence (AID 1150).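 Further: score pools 667 nm emission and signal to noise measuring lysate protein binding.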 As to conditions: COS7 hTOR1A mutant lysate, 635 nm fluorescence, higher = more signal.
For assay [10], the system named is Sonic hedgehog protein (Shh). The experiment in a line: small-molecule binders of Shh protein, primary screen, biochemical, small-molecule microarray, 635/667 nm fluorescence (AID 1151).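 Further: Shh protein binding to compounds spotted on small-molecule microarray slides; score combines spot fluorescence intensity with signal-to-noise across triplicate slides.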 As to conditions: small-molecule microarray binding, 635 nm fluorescence; higher = more signal.

Structures are written as SMILES. Active and inactive are the calls of the source. Unless noted, how the calls were made is not given here.

Torsin-1A (Homo sapiens), sequence (O14656 whole entry, looked up): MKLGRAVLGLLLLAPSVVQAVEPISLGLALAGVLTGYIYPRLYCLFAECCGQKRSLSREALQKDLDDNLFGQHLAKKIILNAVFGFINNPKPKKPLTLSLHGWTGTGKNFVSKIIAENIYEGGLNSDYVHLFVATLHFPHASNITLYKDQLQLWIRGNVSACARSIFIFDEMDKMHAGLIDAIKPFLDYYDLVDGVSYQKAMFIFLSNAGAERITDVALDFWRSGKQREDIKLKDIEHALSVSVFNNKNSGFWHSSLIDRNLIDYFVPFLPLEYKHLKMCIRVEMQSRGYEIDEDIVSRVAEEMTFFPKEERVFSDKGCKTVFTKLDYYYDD
Streptavidin (Streptomyces avidinii), sequence (P22629 whole entry, looked up): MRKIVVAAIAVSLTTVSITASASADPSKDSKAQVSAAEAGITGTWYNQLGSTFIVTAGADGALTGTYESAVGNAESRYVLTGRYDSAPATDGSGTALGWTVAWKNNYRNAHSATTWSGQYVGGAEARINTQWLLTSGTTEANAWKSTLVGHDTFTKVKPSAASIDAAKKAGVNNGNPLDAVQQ

For the compound `CC=CC(O)C1C=CC2C(=O)N(c3ccccc3)C(=O)C2N1Nc1ccc([N+](=O)[O-])cc1` (stereo not given), the composite z-score in [1] is -0.0454; in assay [6] it was 0.395; in assay [7] it was -0.162; in [8], 0.463; in assay [9], -0.213; in [10], 0.224. The z-score in assay [2] is 0.612 (inactive); in assay [3], 0.698 (inactive); in assay [4], -0.415 (inactive); in [5] it was 0.0268 (inactive).

As to `COCCOC(=O)N1C(=O)[C@@]2(c3cc(C#CC4=CCCCC4)ccc31)[C@H](C(=O)N1CCN(c3ncccn3)CC1)[C@H]1C(=O)O[C@H](c3ccccc3)[C@H](c3ccccc3)N1[C@@H]2c1ccc(O)cc1`, the composite z-score in assay [1] is 0.282; in assay [6], 0.45; in assay [7], -0.0736; in [8], 0.714; in assay [9], 0.296; in assay [10], 1.5. For the same compound, the z-score in [2] was -1.17 (inactive); in [3] it was -0.13 (inactive); in [4], 0.761 (inactive); in assay [5] it was -0.0066 (inactive).

For the compound `C=C(CCCC)/C(=C/C[C@@H](OC(=O)c1ccncc1)c1cccc(OCCO)c1)c1cnc2ccccc2c1`, the composite z-score was found to be 1.25 in assay [1]; 1.49 in assay [6]; 0.194 in [7]; 1.22 in [8]; 0.0816 in [9]; 2.09 in [10]. Also, the z-score in [2] was -3.08 (inactive); in assay [3], -0.772 (inactive); in assay [4], 3.22 (inactive); in assay [5] it was 0.644 (inactive).

Consider `CCOc1cc(C(O)C2C=CC3C(=O)N(C)C(=O)C3N2N2CCCCC2)ccc1O` (stereo not given), for which the composite z-score in assay [1] is 0.194; in [6], 0.3; in assay [7], -0.137; in [8], 0.28; in assay [9] it was 0.221; in [10], 0.0937. Besides, the z-score in assay [2] is 0.862 (inactive); in assay [3], -0.401 (inactive); in assay [4], 0.433 (inactive); in assay [5], -0.499 (inactive).

Turning to `Cc1ccc(S[C@]2(C(=O)NC(C)C)CC(=O)N(C3Cc4ccccc4C3)[C@@H]2c2ccc(CO)cc2I)cc1`, the composite z-score in assay [1] was -0.511; in assay [6] it was -0.959; in [7], -0.355; in assay [8], -1.49; in assay [9], -0.009; in [10] it was -0.274. In addition, the z-score in assay [2] is -1.83 (inactive); in [3], -0.0878 (inactive); in [4], 0.622 (inactive); in assay [5] it was 1.28 (inactive).

As to `O=C1NC(=O)C2C1C=CC(C(O)c1ccc(Br)cc1)N2Nc1ccccn1` (stereo not given), the composite z-score in assay [1] is 0.336; in [6], 0.363; in assay [7] it was 0.126; in [8] it was 0.196; in assay [9], 0.301; in assay [10], -0.248. For the same compound, the z-score was -0.0358 (inactive) in assay [2], -1.45 (inactive) in [3], -0.322 (inactive) in assay [4] and 0.521 (inactive) in assay [5].

As for `[N-]=[N+]=NCc1ccccc1C[C@@]1(C(=O)NCCN2CCOCC2)N=C(c2ccc(OCCCO)cc2)O[C@@H]1c1ccccc1N=[N+]=[N-]`, the composite z-score in assay [1] was 0.512; in assay [6], 0.408; in assay [7] it was 0.0906; in assay [8], 0.5; in [9] it was 1.73; in assay [10], -0.492. Besides, the z-score was -5.21 (inactive) in assay [2], -0.503 (inactive) in [3], 0.69 (inactive) in [4] and -1.46 (inactive) in assay [5].

In the case of `Cc1ccc(S[C@]2(C(=O)NC(C)C)CC(=O)N(Cc3ccccc3C(F)(F)F)[C@@H]2c2ccc(CO)cc2I)cc1`, the composite z-score in assay [1] was -0.38; in assay [6] it was -0.281; in assay [7], -0.239; in [8], -0.93; in assay [9], -1.17; in assay [10], -0.181. Further, the z-score in assay [2] is -4.73 (inactive); in [3], -0.9 (inactive); in assay [4], -0.141 (inactive); in assay [5], 1.12 (inactive).

As to `C=CCC(OC(C)=O)[C@@H]1[C@@H](N(Cc2ccc(-c3ccccc3)cc2)C(=O)c2cccc3ccccc23)c2cc(OCCCO)ccc2N1C(=O)Cc1ccc2ccccc2c1` (stereo not given in full), the composite z-score in assay [1] is -0.195; in [6] it was -0.0695; in assay [7], -0.17; in [8], 0.0517; in assay [9], 0.12; in assay [10], 0.39. Also, the z-score in assay [2] was -1.31 (inactive); in [3] it was 0.457 (inactive); in assay [4], 0.423 (inactive); in assay [5], -0.481 (inactive).

Turning to `C=CC[C@]1(C(=O)N(C)C)N=C(c2ccc(OCCCO)cc2)O[C@H]1c1ccccc1N=[N+]=[N-]`, the composite z-score was 0.596 in assay [1]; 1.61 in assay [6]; -0.0136 in assay [7]; 0.73 in assay [8]; 0.696 in assay [9]; -1.32 in assay [10]. The z-score in assay [2] is -2.58 (inactive); in assay [3], 0.00404 (inactive); in assay [4] it was 1.99 (inactive); in assay [5], -1.23 (inactive).

For `CC1CC/C=C\[C@H]2OC34C=CCN(c5ccc6ccccc6c5)C(=O)[C@H]3N(C(CO)C(C)C)C(=O)[C@@H]4C2C(=O)O1` (stereo not given in full), the composite z-score in assay [1] was -0.257; in assay [6] it was -0.217; in assay [7], 0.0028; in assay [8], -1.06; in [9], -0.477; in [10], 0.485. Moreover, the z-score is -0.0047 (inactive) in assay [2], 1.27 (inactive) in [3], -0.0939 (inactive) in [4] and -0.714 (inactive) in [5].

In the case of `CCCc1cccc(=O)o1`, the composite z-score is 0.0303 in [1]; 0.216 in assay [6]; -0.128 in [7]; 1.08 in assay [8]; 0.5 in [9]; 0.542 in [10]. Also, the z-score is -1.62 (inactive) in [2], -0.848 (inactive) in [3], -0.574 (inactive) in assay [4] and 0.646 (inactive) in [5].

On to `COCCOC(=O)N1C(=O)[C@@]2(c3cc(C#CC4=CCCCC4)ccc31)[C@H](c1ccc(O)cc1)N1[C@H](c3ccccc3)[C@H](c3ccccc3)OC(=O)[C@H]1[C@@H]2C(=O)Nc1nc2ccccc2s1`, for which the composite z-score worked out at 0.365 in assay [1]; 1.18 in [6]; 0.52 in assay [7]; 0.776 in assay [8]; 0.89 in assay [9]; 1.73 in assay [10]. The z-score in assay [2] was -0.799 (inactive); in assay [3], -0.424 (inactive); in [4], 0.476 (inactive); in assay [5] it was 2.17 (inactive).

Consider `CCOC(=O)C[C@H]1[C@H](OC(=O)Cc2ccc3c(c2)OCO3)[C@@H](NC(=O)C2CCCCC2)c2cc(OCCCO)ccc2N1C(=O)c1ccc2ccccc2n1`, for which the composite z-score in [1] was 0.305; in [6], 0.658; in assay [7], -0.0361; in [8], 0.392; in assay [9] it was 0.172; in [10], 1.39. For the same compound, the z-score in [2] was -3.34 (inactive); in assay [3] it was -0.273 (inactive); in assay [4] it was 6.45 (inactive); in assay [5], 0.871 (inactive).

Source of the values: PubChem BioAssay.
